Measured values as given in PubChem BioAssay AID1159580 (chemical genetic matrix, 2015).
Hit rate of the full screen: of about 5,500 compounds, about 2,000 (36%) were called active. Not shown: some 18% with an inconclusive outcome. The list shows a part of the results. Values without a mark were called inactive. No stated cut-off is given here; in the data, active means normalized growth mostly below about 0.91 (no sharp cut-off); inconclusive means no clear call, values can overlap the other calls; inactive means mostly above about 0.92.

Test: chemical genetic growth profiling, strain panel (AID 1159580);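 further: tested at 20 µM; growth read once vehicle control cultures reached saturation at 30 °C; 1 = growth at the plate median or of vehicle wells; lower values mean less growth of the strain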
Conditions: growth OD
[1] = S. cerevisiae deletion strains, locus YMR263W, strain SAP30, hits give low values
[2] = S. cerevisiae deletion strains, locus YNL153C, strain GIM3, hits give low values
[3] = S. cerevisiae deletion strains, locus YAL013W, strain DEP1, hits give low values
[4] = S. cerevisiae deletion strains, locus YBR229C, strain ROT2, hits give low values
[5] = S. cerevisiae deletion strains, locus YDL101C, strain DUN1, hits give low values
[6] = S. cerevisiae deletion strains, locus YDR150W, strain NUM1, hits give low values
[7] = S. cerevisiae deletion strains, locus YEL061C, strain CIN8, hits give low values
[8] = S. cerevisiae deletion strains, locus YGR078C, strain PAC10, hits give low values
[9] = S. cerevisiae deletion strains, locus YHR030C, strain SLT2, hits give low values
[10] = S. cerevisiae deletion strains, locus YHR087W, strain rtc3, hits give low values
[11] = S. cerevisiae deletion strains, locus YJL187C, strain SWE1, hits give low values
[12] = S. cerevisiae deletion strains, locus YJR043C, strain POL32, hits give low values
[13] = S. cerevisiae deletion strains, locus YJR075W, strain HOC1, hits give low values
[14] = S. cerevisiae deletion strains, locus YLR039C, strain RIC1, hits give low values
[15] = S. cerevisiae deletion strains, locus YLR058C, strain SHM2 (second series), hits give low values
[16] = S. cerevisiae deletion strains, locus YLR085C, strain ARP6, hits give low values
[17] = S. cerevisiae deletion strains, locus YLR262C, strain YPT6, hits give low values
[18] = S. cerevisiae deletion strains, locus YML094W, strain GIM5, hits give low values
[19] = S. cerevisiae deletion strains, locus YMR219W, strain ESC1, hits give low values
[20] = S. cerevisiae deletion strains, locus YNL298W, strain CLA4 (second series), hits give low values
[21] = S. cerevisiae deletion strains, locus YNL322C, strain KRE1, hits give low values
[22] = S. cerevisiae deletion strains, locus YNR030W, strain Alg12, hits give low values
[23] = S. cerevisiae deletion strains, locus YPL055C, strain LGE1, hits give low values
[24] = S. cerevisiae deletion strains, locus YPL241C, strain CIN2, hits give low values
[25] = S. cerevisiae deletion strains, locus YPR135W, strain CTF4, hits give low values

## Nc1nc(OCc2ccccc2)c2[nH]cnc2n1
S. cerevisiae deletion strains, locus YAL040C, strain CLN3, hits give low values
  normalized growth: 0.994
S. cerevisiae deletion strains, locus YCL061C, strain MRC1 (second series), hits give low values
  normalized growth: 1
S. cerevisiae deletion strains, locus YDR363W, strain ESC2, hits give low values
  normalized growth: 1.02
S. cerevisiae deletion strains, locus YER002W, strain NOP16, hits give low values
  normalized growth: 1
[1]
  normalized growth: 1
[2]
  normalized growth: 0.999
S. cerevisiae deletion strains, locus YNL175C, strain NOP13, hits give low values
  normalized growth: 0.982
S. cerevisiae deletion strains, locus YNL197C, strain WHI3, hits give low values
  normalized growth: 0.984
S. cerevisiae deletion strains, locus YNL224C, strain SQS1, hits give low values
  normalized growth: 1.02
S. cerevisiae deletion strains, locus YOR083W, strain WHI5 (second series), hits give low values
  normalized growth: 1.01

## O=[N+]([O-])c1ccc(N2CCCCC2)nc1N1CCCCC1
[3]
  normalized growth: 0.967
[4]
  normalized growth: 0.96
[5]
  normalized growth: 0.978
[6]
  normalized growth: 0.961
[7]
  normalized growth: 0.95
[8]
  normalized growth: 0.963
S. cerevisiae deletion strains, locus YGR229C, strain SMI1, hits give low values
  normalized growth: 0.961
[9]
  normalized growth: 0.587 (active)
[10]
  normalized growth: 0.943
[11]
  normalized growth: 0.954
[12]
  normalized growth: 0.977
[13]
  normalized growth: 0.914
[14]
  normalized growth: 0.581 (active)
[15]
  normalized growth: 0.954
[16]
  normalized growth: 0.568 (active)
[17]
  normalized growth: 0.59 (active)
[18]
  normalized growth: 0.9
[19]
  normalized growth: 0.944 (active)
[1]
  normalized growth: 0.95
[2]
  normalized growth: 0.909 (active)
[20]
  normalized growth: 0.906
[21]
  normalized growth: 0.921 (active)
[22]
  normalized growth: 0.89
[23]
  normalized growth: 0.908
[24]
  normalized growth: 0.803 (active)
[25]
  normalized growth: 0.587 (active)

## O=[N+]([O-])c1cc(C(F)(F)F)c(N2CCCCC2)cc1N1CCCCC1
[3]
  normalized growth: 0.996
[4]
  normalized growth: 0.994
[5]
  normalized growth: 1.03
[6]
  normalized growth: 1.01
[7]
  normalized growth: 0.967
[8]
  normalized growth: 1.01
[9]
  normalized growth: 1.01
[10]
  normalized growth: 0.98
[11]
  normalized growth: 0.977
[12]
  normalized growth: 1.01
[13]
  normalized growth: 0.996
[14]
  normalized growth: 0.864
[15]
  normalized growth: 0.974
[16]
  normalized growth: 0.915
[17]
  normalized growth: 0.972
[18]
  normalized growth: 0.973
[19]
  normalized growth: 0.983
[1]
  normalized growth: 1.01
S. cerevisiae deletion strains, locus YMR307W, strain GAS1, hits give low values
  normalized growth: 1.02
[2]
  normalized growth: 1.03
[20]
  normalized growth: 1.03
[21]
  normalized growth: 0.989
[22]
  normalized growth: 0.989
[23]
  normalized growth: 0.978
[24]
  normalized growth: 1.02
[25]
  normalized growth: 0.977
S. cerevisiae strains, strain wild type, hits give low values
  normalized growth: 0.992
